# Source: PubChem BioAssay AID828 (The Scripps Research Institute Molecular Screening Center, 2007)
# Hit rate of the full screen: of about 140,000 compounds, about 550 (0.39%) were called active. For the sample, actives were picked, then their nearest neighbours and some compounds at random. A number with no mark means an inactive call. Cut-off read from the data, not from the text of the source: active = inhibition above about 27%; inactive = the rest.
# Target: Galanin receptor type 2 (Homo sapiens) (UniProt O43603)
# Test: GALR2 antagonists in receptor-expressing cells, primary screen (AID 828);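 note: cells stimulated with galanin 1-16 at roughly its EC80; 0% = agonist challenge control and 100% = basal control without agonist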
# Conditions: antagonist mode, at 4 µM, hits give high values
# Chain of Galanin receptor type 2 (Homo sapiens) (O43603 whole entry, looked up): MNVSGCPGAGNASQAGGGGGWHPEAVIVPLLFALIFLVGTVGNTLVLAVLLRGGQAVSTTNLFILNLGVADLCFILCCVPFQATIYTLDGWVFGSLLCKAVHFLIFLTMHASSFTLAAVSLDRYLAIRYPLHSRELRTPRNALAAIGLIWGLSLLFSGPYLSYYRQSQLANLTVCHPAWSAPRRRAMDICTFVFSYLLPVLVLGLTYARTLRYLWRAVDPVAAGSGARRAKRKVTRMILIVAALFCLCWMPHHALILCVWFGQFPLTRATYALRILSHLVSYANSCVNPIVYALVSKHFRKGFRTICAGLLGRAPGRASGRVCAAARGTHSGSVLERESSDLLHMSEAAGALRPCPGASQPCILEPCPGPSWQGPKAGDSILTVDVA
row,Structure (SMILES),inhibition
1,Cc1ccc(/C(N)=N/OC(=O)COc2ccc(Cl)c(C)c2)cc1,7.55%
2,COc1ccc(NC(=S)NCC2CCN(c3ccc(OC)cc3)C2)cc1 (stereo not drawn),-2.41%
3,COC(=O)c1ccccc1SC1CC(=O)N(c2cccc(C)c2)C1=O (stereo not drawn),10.2%
4,O=C(CC1NCCNC1=O)Nc1cc(Cl)cc(Cl)c1 (stereo not drawn),-4.41%
5,Fc1ccc(N2N=C(c3cccs3)CC2c2ccco2)c(F)c1 (stereo not drawn),-13.2%
6,O=C(Nc1ccc2c(c1)OCO2)c1ccc(N2C(=O)c3ccccc3C2=O)cc1,-3%
7,CCOC(=O)NC(=O)CSc1nnc(SCCC(=O)O)s1,-4.2%
8,O=C(CNC(=O)c1ccc(-c2ccccc2)cc1)OCc1ccc(Cl)cc1,9.65%
9,Cc1ccc(-c2nc3ccccc3[nH]2)cc1N,4.32%
10,Cc1ccc(-n2nc(C)c(/C=N/NC(=O)c3cccs3)c2Cl)cc1,-3.43%
11,CC(C)/C=N/NC(=O)c1cc(Br)ccc1O,10.3%
12,CC[C@H]1CN2CCc3cc(OC)c(OC)cc3[C@@H]2C[C@@H]1C[C@H]1NCCc2cc(OC)c(OC)cc21,95% (active)
13,Cc1nn(-c2ccccc2)c(-n2cccc2)c1C(=O)O,8.6%
14,O=C(Nc1ccc(Cl)cc1)c1ccsn1,12.1%
15,CCc1cccc(C)c1NC(=O)COC(=O)Cc1ccsc1,5.66%
16,NS(=O)(=O)c1ccc(CCNC(=S)Nc2ccc(S(N)(=O)=O)cc2)cc1,5.94%
17,COc1ccc(-c2cc(C(=O)NC(Cc3c[nH]c4ccccc34)C(=O)O)c(C)o2)cc1OC (stereo not drawn),2.65%
18,CCCCN(C)CCC(=O)Nc1ccc(Cl)cc1,9.01%
19,CCCOC(=O)c1c(NC(=O)c2cnn3c2NC(c2ccccc2)CC3C(F)(F)F)sc2c1CCCC2 (stereo not drawn),-6.74%
20,Cc1cc(C)c[n+](-c2nc3ccccc3nc2[N-]S(=O)(=O)c2cccs2)c1,-5.36%
21,CC(NC(=S)Nc1ccc(S(N)(=O)=O)cc1)c1ccc2c(c1)OCO2 (stereo not drawn),4.43%
22,O=C(CN1CCc2ccccc21)NC(c1ccccc1)c1ccccc1,-11.2%
23,O=C(Nn1c(-c2ccccc2)nc2ccccc2c1=O)c1ccc([N+](=O)[O-])cc1,-0.78%
24,COc1cc(C(=O)NNC(=O)c2ccc(S(=O)(=O)N3CCCCC3)cc2)cc(OC)c1OC,9.59%
25,O=C(CSc1nc2ccc([N+](=O)[O-])cc2[nH]1)c1ccc(Cl)cc1,5.51%
26,COc1ccc(/C=N/Nc2ncnc3sc4c(c23)CCCC4)cc1O,0.22%
27,c1ccc(-c2nnc(SCc3nc4ccccc4[nH]3)o2)cc1,27.2% (active)
28,c1ccc2[nH]c(-c3nc4ccccc4[nH]3)nc2c1,35.5% (active)
